Compound activity: PubChem BioAssay, The Scripps Research Institute Molecular Screening Center
HTR5A ag ctr: counter-screen for OPRM1-OPRD1 agonists: human HTR5A agonism; P47898; HTR5A agonist assay, luminescence, cell-based; activation, % at 9.3 µM; 0.61% of 340,000 active; in the data active means activation mostly above about 9.5%, no sharp cut-off; inactive means mostly below about 7.6%;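 further: 0% = cells with vehicle only and 100% = reference agonist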
OPRM1-OPRD1 ag: OPRM1-OPRD1 heterodimerization agonism | P35372+P41143 | cells, luminescence | activation, % at 9.3 µM | 0.3% of 340,000 active | AID 504326; in the data active means activation above about 18%;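 further: 0% = vehicle-treated cells and 100% = reference agonist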
Target sequence (P35372 whole entry, looked up): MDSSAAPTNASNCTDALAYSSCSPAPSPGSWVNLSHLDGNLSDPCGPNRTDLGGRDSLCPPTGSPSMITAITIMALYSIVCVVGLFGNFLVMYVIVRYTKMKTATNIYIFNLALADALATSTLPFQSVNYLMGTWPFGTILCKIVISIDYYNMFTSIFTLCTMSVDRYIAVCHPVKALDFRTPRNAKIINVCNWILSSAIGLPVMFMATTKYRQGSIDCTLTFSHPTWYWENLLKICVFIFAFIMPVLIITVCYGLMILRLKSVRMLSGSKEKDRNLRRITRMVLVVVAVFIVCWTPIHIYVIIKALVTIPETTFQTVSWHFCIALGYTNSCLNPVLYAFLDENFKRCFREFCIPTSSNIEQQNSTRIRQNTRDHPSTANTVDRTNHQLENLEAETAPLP
Target sequence (P41143 whole entry, looked up): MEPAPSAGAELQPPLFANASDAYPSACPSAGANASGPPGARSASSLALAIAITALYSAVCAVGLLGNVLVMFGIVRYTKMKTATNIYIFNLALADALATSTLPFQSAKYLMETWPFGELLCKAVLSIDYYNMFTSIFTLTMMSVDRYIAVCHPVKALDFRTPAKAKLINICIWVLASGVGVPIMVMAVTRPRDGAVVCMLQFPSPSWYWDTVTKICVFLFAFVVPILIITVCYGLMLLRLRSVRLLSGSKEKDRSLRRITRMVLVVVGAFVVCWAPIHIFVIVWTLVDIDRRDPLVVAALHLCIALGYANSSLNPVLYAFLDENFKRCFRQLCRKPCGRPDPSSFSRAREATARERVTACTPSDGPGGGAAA
MOR-DOR inv ag: inverse agonists of human mu-delta opioid receptor heterodimerization. P35372+P41143. cell-based MOR-DOR heterodimer luminescence, inverse agonism. inhibition, % at 9.3 µM. 0.21% of 340,000 active; in the data active means inhibition above about 22%, passing the limit was not always enough;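 further: 0% = cells with DMSO and 100% = wells without cells with DMSO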
HTR5A inv ag: HTR5A inverse agonism, opioid heterodimer counter-screen; 0.083% of 340,000 active; AID 504634; HTR5A cell line, luminescence; inhibition, % at 9.3 µM; P47898; in the data active means inhibition mostly above about 23%, no sharp cut-off; inactive means mostly below about 18%;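 further: 0% = cells with DMSO and 100% = no-cell wells with DMSO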
OPRM1-D1 inv cf: OPRM1-OPRD1 heterodimer inverse agonism, confirmation; 20% of 580 active; inhibition, % at 9.3 µM; shares compounds with MOR-DOR inv ag; cells expressing OPRM1/OPRD1 heterodimer, luminescence; in the data active means inhibition above about 32%;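 further: 0% = cells with DMSO and 100% = wells lacking cells with DMSO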
HTR5A inv count: inverse agonist of human HTR5A in OPRM1-OPRD1 counter-screen | shares compounds with MOR-DOR inv ag | HTR5A-expressing cells, luminescence, inverse agonism | inhibition, % at 9.3 µM | 580 tested, under 10 active; call rule not given here;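 further: 0% = cells with DMSO and 100% = no-cell wells with DMSO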
An asterisk follows results filed as active; i = inactive; nt = not tested or not shown. Sampled rows, rich in hits. Any-hit rate of the full collection: about 1.1%.

SMILES | HTR5A ag ctr | OPRM1-OPRD1 ag | MOR-DOR inv ag | HTR5A inv ag | OPRM1-D1 inv cf | HTR5A inv count
COc1ccc(OCC(=O)OC2CCCN(C)C2)cc1 (configuration not stated) | -2.6 | -0.5 | 2.5 | 6.8 | nt | nt
O=C(Nc1c(F)cccc1F)c1ccc2c(c1)CCN2S(=O)(=O)c1ccccc1 | 0.5 | -1.6 | 8.3 | 20.5 | nt | nt
O=C(CNc1cccc(S(=O)(=O)N2CCCC2)c1)Nc1ccc(F)cc1F | -1.6 | -0.9 | 5.7 | 4.9 | nt | nt
Cc1ccc(S(=O)(=O)N=Nc2c(O)[nH]c3ccccc23)cc1 | -3.5 | -8.0 | 50.2* | 11.6 | 0.7 | 17.1
O=C(NNc1ccc(O)cc1)c1ccc(Br)cc1 | 0.9 | -9.6 | 65.6* | 24.0 | 61.8* | 20.2
CC(=O)Nc1ccc(O)c(-c2nc3ccccc3s2)c1 | 3.4 | -3.8 | 26.4* | -1.9 | -47.2 | -8.2
O=C1Nc2ccccc2C1=Nc1ccc(-c2nnc3n2CCCCC3)cc1 | -1.5 | -6.8 | 35.4* | 6.3 | 39.5* | 3.5
COc1cccc(C(=O)NC(=S)Nc2nnn(C)n2)c1 | 0.8 | -5.0 | 27.9* | 9.3 | -2.0 | 14.7
CN1CCc2c(sc3c2c(=O)n(-c2ccc(Cl)cc2)c2nncn32)C1 | -2.3 | -0.1 | 0.7 | -1.8 | nt | nt
O=C(Cn1nnc2ccccc21)OCC(=O)c1ccc(Cl)c(Cl)c1 | -3.3 | -13.2 | 71.2* | 11.9 | -105.9 | -22.7
Cc1cnn(CCC(=O)NNC(=S)Nc2ccc(F)cc2)c1 | -2.9 | -5.5 | 31.1* | 7.6 | 40.4* | 0.7
COc1ccccc1NC(=O)CS(=O)(=O)c1cn(CC(=O)N2CCCC2)c2ccccc12 | 9.9 | 0.0 | 0.1 | 9.2 | nt | nt
Cc1cc(C(=O)NNc2ccc(C)c(C)c2)no1 | -2.8 | -11.5 | 57.8* | 9.3 | -36.1 | -27.4
CC(=O)Oc1ccc(OC(C)=O)c2c1CC(C)=C(C)C2 | -1.8 | -8.7 | 38.8* | 6.5 | 59.5* | 13.3
C=CCOc1cccc(C(=O)/C=C2/C(=O)Nc3ccccc32)c1 | 4.1 | -2.5 | 11.2 | -14.6 | nt | nt
COc1ccc(C2=NNC(=O)C2(C)Br)cc1 (configuration not stated) | 1.4 | -3.2 | 13.9 | -5.3 | nt | nt
Cc1ccc(C(O)(C(=O)NN(C(=O)c2ccccc2)c2ccccc2)c2ccc(C)cc2)cc1 | 0.4 | 1.7 | -9.4 | 0.8 | nt | nt
CC1=C(C)C(=O)C(N2CCOCC2)=CC1=O | 4.1 | -7.1 | 46.6* | -10.1 | -19.7 | -258.8
N=C(SC1CC(=O)N(c2ccc(F)cc2)C1=O)N1N=C(c2ccccc2)CC1c1ccccc1 (configuration not stated) | 2.9 | -0.7 | 3.1 | -7.4 | nt | nt
COc1cccc(C(=O)OCC(=O)c2ccc(S(=O)(=O)N3CCCCC3)cc2)c1OC | -2.8 | -4.7 | 30.1* | 8.4 | -30.6 | 6.9
COc1ccc(/C=N\NC(=O)CNC(=O)C(c2ccccc2)c2ccccc2)cc1[N+](=O)[O-] | 5.1 | 0.5 | -3.7 | -14.4 | nt | nt
O=C(/C=C/c1ccccc1)C1=C(O)C(=O)N(CCO)C1c1ccccc1[N+](=O)[O-] (configuration not stated) | -3.7 | -10.4 | 52.0* | 20.2 | -426.9 | -36.6
O=C1Nc2ccccc2C1=Nc1cccc([N+](=O)[O-])c1 | 1.0 | -8.3 | 48.1* | -3.9 | -137.7 | -11.8
COc1ccc(/C=N/NC(=O)CCn2c3ccccc3c3ccccc32)cc1O | 7.7 | 0.3 | -2.0 | 8.9 | nt | nt
NC(N)=NS(=O)(=O)c1ccc(N=C2C(=O)Nc3ccccc32)cc1 | -7.8 | -10.4 | 53.3* | 28.5 | 70.0* | 16.5
SMILES | HTR5A ag ctr | OPRM1-OPRD1 ag | MOR-DOR inv ag | HTR5A inv ag | OPRM1-D1 inv cf | HTR5A inv count
Cc1c(N=C2C(=O)Nc3ccccc32)c(=O)n(-c2ccccc2)n1C | -6.2 | -10.1 | 52.1* | 17.5 | 41.7* | 23.0
Cc1c(CCOC(=O)c2cc([N+](=O)[O-])cc([N+](=O)[O-])c2)sc[n+]1CC(=O)c1ccccc1 | 6.2 | 4.9 | -25.2 | -17.7 | nt | nt
COc1cc(C(C)=O)ccc1OCc1cn(CC(=O)c2ccc(O)cc2)nn1 | -2.3 | -6.8 | 31.7* | 8.7 | i | -24.9
Cc1ccc(CN2CC(C(=O)NC(c3nc4ccccc4[nH]3)C(C)C)CC2=O)cc1 (configuration not stated) | -4.2 | -1.7 | 6.8 | 10.1 | nt | nt
Cc1nn(CCC(=O)NNC(=S)Nc2ccc(F)cc2)c(C)c1Br | -3.0 | -7.9 | 43.6* | -26.7 | 1.8 | 7.4
COc1ccc(C(C(=O)NC2CCCC2)N(Cc2cccnc2)C(=O)c2snc(C(N)=O)c2N)cc1OC (configuration not stated) | 1.9 | -2.3 | 11.9 | 0.8 | nt | nt
Cn1c(=O)[nH]c(=O)c2c1nc(Br)n2C/C=N/Nc1ccccc1 | 2.1 | -7.2 | 35.3* | -5.7 | i | -26.1
O=C(Cc1ccccc1)NCC(=O)OCC(=O)c1ccc(Cl)c([N+](=O)[O-])c1 | -9.6 | -15.0 | 90.4* | 25.9 | 70.2* | 18.6
Cc1cc(C(=O)OCC(=O)c2cccc([N+](=O)[O-])c2)c2ccccc2n1 | -7.7 | -11.8 | 60.5* | -3.2 | 38.4* | 17.9
CCCCNC(=S)NNC(=O)c1cc(-c2ccncc2)nc2ccccc12 | -5.3 | -6.5 | 33.5* | 22.8 | -290.2 | -8.6
ON1C2CCCCC2N(O)C1c1ccccc1C(F)(F)F (configuration not stated) | -3.5 | -7.8 | 43.8* | 8.9 | -51.6 | 10.2
O=C(CSc1nncs1)Nc1ccc(S(=O)(=O)N2CCCC2)cc1 | -0.4 | -0.2 | 0.9 | 9.2 | nt | nt
Cc1cccc(N2CCN(S(=O)(=O)c3ccc4c(c3)NC(=O)C(C)S4)CC2)c1C (configuration not stated) | -0.6 | 1.9 | -9.6 | 2.3 | nt | nt
CNC(=O)c1cc(C(=O)c2ccccc2Br)c[nH]1 | -2.9 | -3.5 | 16.2 | 10.4 | nt | nt
O=C(N/N=C/c1ccco1)c1ccc(NC(=O)c2ccccc2Cl)cc1 | 0.7 | -1.7 | 9.8 | -1.8 | nt | nt
Cc1ccc2c(c1)C(=O)C(=O)N2Cc1ccccc1 | 7.9 | -6.2 | 37.7* | -10.7 | 11.8 | -4.3
COc1ccc(-c2csc3ncnc(N4CCN(c5cccc(C)c5C)CC4)c23)cc1 | 0.6 | -7.4 | 40.0* | -7.4 | -175.8 | -10.6
CC(=O)Nc1ccc(NC(=O)CCN2C(=O)c3ccccc3C2=O)cc1 | -1.9 | -1.3 | 6.4 | 7.1 | nt | nt
Cc1cc(C(=O)NCC(c2cccs2)N2CCOCC2)ccc1[N+](=O)[O-] (configuration not stated) | 2.3 | -3.2 | 16.8 | 15.0 | nt | nt
CCC(=O)Nc1cccc(-c2ccc(N3CCCCC3)nn2)c1 | 8.3 | -0.1 | 0.8 | -33.8 | nt | nt
Cc1ccc(C)c(S(=O)(=O)N=Nc2c(O)[nH]c3ccccc23)c1 | -8.4 | -8.3 | 45.8* | 23.3 | 18.6 | 8.6
COc1ccc(C(C#N)=C2C=CC(=NO)C=C2)cc1 | 0.8 | -9.6 | 47.6* | -2.0 | -46.7 | -34.9
O=C(COC(=O)/C=C/c1cccc(Br)c1)Nc1cccc(S(=O)(=O)NC2=NCCC2)c1 | -1.1 | -2.8 | 10.7 | -3.1 | nt | nt
Fc1cccc(Cl)c1CSC1=NCCS1 | 2.1 | 2.0 | -16.6 | -12.3 | nt | nt
